Inconclusive results are not listed. Activity calls are given as the source filed them. Calls come from the whole dose curve; as a rule, active = well fitted inhibition curve with a large enough effect; inconclusive = small, poorly fitted or top-dose-only effect; inactive = flat fitted curve, though single readings scatter.
Target: Ubiquitin carboxyl-terminal hydrolase 1 (Homo sapiens) (UniProt O94782)
Test: Inhibitors of USP1/UAF1: Pilot qHTS (AID 504865); note: nearly all actives have a fitted effect of over 35% in size;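 for activity change, negative = inhibition: rhodamine fluorescence freed from ubiquitin-rhodamine substrate followed over time; top concentration of the series differs between compounds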
Settings: purified USP1/UAF1, Ub-rhodamine cleavage fluorescence; series mostly up to 114 µM; activity change, negative = inhibition: at the top concentration
Summary of the method: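 USP1/UAF1 complex (1nM) preincubated with compound 15 min at room temperature, then Ub-Rho substrate (150nM final) added. Fluorescence read kinetically at 480/540 nm, 6 reads every 60 seconds. Buffer: 50mM HEPES pH 7.8, 0.5mM EDTA, 0.1 mg/ml BSA, 1mM TCEP, 0.01% Tween-20.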
% is set by controls: 0 for no effect and ±100 for the full control effect; potency is the fitted concentration of half-maximal effect.

Sequence of Ubiquitin carboxyl-terminal hydrolase 1 (Homo sapiens) (O94782 whole entry, looked up): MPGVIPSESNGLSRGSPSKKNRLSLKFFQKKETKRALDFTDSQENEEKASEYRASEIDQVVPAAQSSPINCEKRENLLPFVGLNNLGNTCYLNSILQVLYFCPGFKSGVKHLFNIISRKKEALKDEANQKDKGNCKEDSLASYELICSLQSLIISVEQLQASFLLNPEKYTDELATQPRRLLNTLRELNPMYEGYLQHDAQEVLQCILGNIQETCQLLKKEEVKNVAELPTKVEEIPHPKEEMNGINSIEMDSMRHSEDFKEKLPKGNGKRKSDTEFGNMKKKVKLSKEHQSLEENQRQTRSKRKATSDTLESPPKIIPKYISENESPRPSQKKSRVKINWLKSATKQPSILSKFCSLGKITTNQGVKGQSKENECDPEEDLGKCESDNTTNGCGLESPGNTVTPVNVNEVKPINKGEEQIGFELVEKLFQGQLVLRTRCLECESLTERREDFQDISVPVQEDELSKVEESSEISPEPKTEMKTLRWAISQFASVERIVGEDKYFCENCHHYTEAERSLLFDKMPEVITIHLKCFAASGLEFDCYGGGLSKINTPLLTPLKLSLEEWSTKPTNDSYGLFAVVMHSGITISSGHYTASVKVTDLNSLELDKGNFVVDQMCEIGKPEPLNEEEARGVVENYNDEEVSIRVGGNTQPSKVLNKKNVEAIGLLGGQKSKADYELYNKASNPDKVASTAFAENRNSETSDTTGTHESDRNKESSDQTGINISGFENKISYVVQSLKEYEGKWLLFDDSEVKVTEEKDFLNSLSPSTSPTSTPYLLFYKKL

SMILES | activity change, negative = inhibition | Potency
COc1cc(-c2cc(=O)c3c(O)c(OC)c(OC)c(OC)c3o2)cc(OC)c1OC | 0.614% (inactive) | –
C#C[C@]1(O)CCC2C3CCC4=Cc5oncc5C[C@@]4(C)C3CC[C@@]21C (stereo not given in full) | -7.95% (inactive) | –
CC(=O)OC1CC2C(C)(C)C=CC(=O)[C@@]2(C)C2CC[C@@]3(C)C(c4ccoc4)OC(=O)C4OC43[C@]12C (stereo not given in full) | -13.1% (inactive) | –
CC1(C)CCC2(C(=O)O)CC[C@]3(C)C(=CCC4[C@]5(C)CCC(O)C(C)(C)C5C(O)C[C@]43C)C2C1 (stereo not given in full) | -4.83% (inactive) | –
CC1(C)C(=O)C2C[C@]3(O)C4=CC(=O)OC(c5ccoc5)[C@]4(C)CCC3[C@](C)(C2=O)C1CC(=O)O (stereo not given in full) | -8.31% (inactive) | –
Cc1cc(=O)oc2c(O)c(O)ccc12 | -4.39% (inactive) | –
C#C[C@@]1(O)CCC2C3CCC4=CC(=O)CCC4C3CC[C@@]21CC (stereo not given in full) | -4.98% (inactive) | –
C[C@@H]1CCC2[C@](C)(CO)C(O)CC[C@@]2(C)[C@@]12CC[C@](CO)(CCO)O2 (stereo not given in full) | -7.8% (inactive) | –
CC1(C)CCCC2(C)C3C(O)CC2(C)C(O)C31 (stereo not given) | -10.3% (inactive) | –
COc1ccc2c(c1OC)C(=O)O[C@H]2C1c2c(cc3c(c2OC)OCO3)CCN1C (stereo not given in full) | 1.23% (inactive) | –
CC(=O)O[C@](C)(CCC=C(C)C)C1CC=C(C)CC1 (stereo not given in full) | -6.78% (inactive) | –
COc1ccc(C2Oc3cc(OC)cc(OC)c3CC2O)cc1 (stereo not given) | -12.8% (inactive) | –
COc1cccc(O)c1O | -10.5% (inactive) | –
CC1(C)C[C@@H]2C(=O)CCC3O[C@@]3(C)CCC21 (stereo not given in full) | -5.3% (inactive) | –
CC(=O)OCC(=O)[C@]1(O)C(C)CC2C3CCC4=CC(=O)C=C[C@@]4(C)[C@]3(F)C(O)C[C@@]21C (stereo not given in full) | -8.57% (inactive) | –
O=C1c2ccccc2C(=O)c2c(O)c(O)cc(O)c21 | – | 25.1 µM (active)
CC(=O)OC1CC(OC(C)=O)[C@]2(C)C(CC(=O)[C@]3(C)C2CC[C@@]2(C)C(C(=O)O)OC(=O)C4OC423)C1(C)C (stereo not given in full) | -6.74% (inactive) | –
COC1=CC(=O)C(C(=O)c2ccccc2)=CC1=O | – | 25.1 µM (active)
COc1ccc(C2CC(=O)c3c(O)cc(O)cc3O2)cc1O (stereo not given) | -14% (inactive) | –
COc1ccc(-c2coc3c(O)c(OC)ccc3c2=O)cc1 | -4.89% (inactive) | –

SMILES | activity change, negative = inhibition | Potency
COC(=O)/C(=C1\OC(=O)C(c2ccccc2)C1=O)c1ccccc1 (stereo not given) | -7.51% (inactive) | –
COC(=O)C1OC(=O)C2O[C@@]23[C@]2(C)C(OC(C)=O)CC4C(C)(C)C(=O)CC[C@]4(C)C2CC[C@@]13C (stereo not given in full) | -12.5% (inactive) | –
O=c1c(O)c(-c2ccccc2)oc2cccc(O)c12 | -6.53% (inactive) | –
Cc1cc(O)c(C=O)c(O)c1C(=O)O | -9.07% (inactive) | –
O=C(NC1CCCCC1)NC1CCCCC1 | -2.56% (inactive) | –
CC1(C)OC2CC3C4CC(F)C5=CC(=O)C=C[C@@]5(C)[C@@]4(F)C(O)C[C@@]3(C)[C@]2(C(=O)CO)O1 (stereo not given in full) | -5.93% (inactive) | –
O=c1cc(-c2ccccc2)oc2cccc(O)c12 | – | inactive
COC(=O)CC1C(C)(C)C2(O)OC34CC2C(=O)[C@@]1(C)C3CC[C@]1(C)C4=CC(=O)OC1c1ccoc1 (stereo not given in full) | -11.4% (inactive) | –
CC1CC2C3CCC4=CC(=O)C=C[C@]4(C)[C@@]3(Cl)C(O)C[C@]2(C)C1(OC(=O)c1ccco1)C(=O)CCl (stereo not given in full) | -6.65% (inactive) | –
S=c1ccss1 | -14.2% (inactive) | –
CC1(C)C(O)C=C[C@@]2(C)C1CC(=O)O[C@@]1(C)C3=CC(=O)OC(c4ccoc4)[C@]3(C)CCC21 (stereo not given in full) | -14.5% (inactive) | –
COc1ccc(-c2coc3cc(O)ccc3c2=O)c(OC)c1 | -9.67% (inactive) | –
COc1cc(O)cc(OC)c1OC | -2.57% (inactive) | –
CC1CC[C@@]23CCC4(C)[C@@]5(C)CCC6C(C)(C)C(O)CC[C@@]6(C)C5C=C[C@@]4(OC2=O)C3C1C (stereo not given in full) | -15.8% (inactive) | –
CC1(C)CC[C@]2(C(=O)O)CC[C@@]3(C)C(=CCC4[C@@]5(C)CCC(O)[C@@](C)(CO)C5CC[C@@]43C)C2C1 (stereo not given in full) | -12.2% (inactive) | –
COC(=O)c1cc(OC)c(=O)c2c(OC)c(OC)ccc2c1 | -6.38% (inactive) | –
COc1ccc(C2CC(=O)c3ccc(OC)cc3O2)cc1 (stereo not given) | -5.25% (inactive) | –
CCOC(=O)C(Cc1ccc(O)cc1)NC(C)=O (stereo not given) | -6.14% (inactive) | –
COc1ccc(C(=O)c2ccc(O)cc2)c(O)c1O | -9.76% (inactive) | –
CC(C)=CCOc1cc2oc(=O)ccc2cc1O | -13.1% (inactive) | –
